In general, inhibition refers to the relative decrease from the control value, in per cent.

This is an account of results in PubChem BioAssay AID2599 (Sanford-Burnham Center for Chemical Genomics, 2010).

Screen size: about 330,000 compounds; about 5,800 (1.8%) were called active.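 Rule for the calls: active = inhibition above about 50% at the single tested dose (limit read from the data); inactive = the rest.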 The list comes from a sample in which actives are over-represented; it also holds similar structures and randomly drawn compounds.

The assay deals with Sentrin-specific protease 6 (Homo sapiens) (UniProt Q9GZR1). In words: SENP6 protease inhibitors, primary screen, biochemical, luminescence, uHTS (AID 2599).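 Note: plate controls were DMSO wells with enzyme for no effect and DMSO wells lacking enzyme for full effect.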 The note with it: Recombinant SENP6 catalytic domain, aminoluciferin luminescence; at 10 µM; active compounds read high.
Sequence of Sentrin-specific protease 6 (Homo sapiens) (Q9GZR1 628-1112 limits assumed): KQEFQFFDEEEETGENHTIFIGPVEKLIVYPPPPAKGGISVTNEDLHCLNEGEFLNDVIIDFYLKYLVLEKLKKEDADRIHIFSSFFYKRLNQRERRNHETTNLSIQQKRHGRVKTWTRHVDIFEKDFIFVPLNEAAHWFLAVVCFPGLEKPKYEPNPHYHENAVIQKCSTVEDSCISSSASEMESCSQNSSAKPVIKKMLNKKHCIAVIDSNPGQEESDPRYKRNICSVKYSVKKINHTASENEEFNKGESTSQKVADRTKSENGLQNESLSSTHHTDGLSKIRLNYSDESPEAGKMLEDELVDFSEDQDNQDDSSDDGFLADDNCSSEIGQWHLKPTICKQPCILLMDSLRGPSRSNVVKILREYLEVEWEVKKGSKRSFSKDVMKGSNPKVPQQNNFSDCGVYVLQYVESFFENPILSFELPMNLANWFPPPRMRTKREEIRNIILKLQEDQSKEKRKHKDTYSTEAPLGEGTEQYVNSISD
Turning to `COc1ccc(C(=O)NCC2CCCCC2)cc1S(=O)(=O)N1CCCC1`, the inhibition is -0.795% (inactive). With `O=C(CSc1nn(-c2ccc(F)cc2)c(=S)s1)NC1CCS(=O)(=O)C1` (stereo unspecified), the inhibition is -6.03% (inactive).

With `CN(C)C(=O)CSc1n[nH]c(-c2ccco2)n1`, the inhibition was 0.308% (inactive). Then `O=[N+]([O-])c1ccccc1SNc1ccccn1`, with -6.35% (inactive). As for `C[C@@H]1CN([C@@H](C)CO)C(=O)c2cc(NC(=O)C3CC3)ccc2O[C@H]1CN(C)C`, the figure is 1.75% (inactive). Then `O=C(COc1ccc(NC(=O)c2ccccc2[N+](=O)[O-])cc1)c1ccc(F)cc1`, with -17.5% (inactive).

For `COc1cc(/C=N/Nc2nn3cnnc3c3ccccc23)cc(OC)c1OC`, the inhibition is 2.31% (inactive). Then `CCN(CC)c1ccc(C(=O)OCC(=O)c2ccco2)cc1`, with -14.3% (inactive); and `N#Cc1ccc(OCc2nnc(-c3ccc([N+](=O)[O-])cc3)o2)cc1`, with -4.94% (inactive). Then `Fc1ccccc1-c1cc2cc3c(cc2cn1)OCO3`, with 75.8% (active); and `O=c1c(-c2ccccc2Cl)c[nH]n1-c1ccccc1`, with 5.63% (inactive). Then `CC(NC(=O)COC(=O)c1ccc2ccccc2n1)c1ccccc1` (stereo unspecified), with -2.28% (inactive); and `COC1=C(N2CCOCC2)C(=O)c2ccccc2C1=O`, with 44.9% (inactive).

On to `Cc1cnc(NC(=O)c2ccccn2)s1`, for which the inhibition is 88.5% (active). Regarding `COC(=O)c1c(C)oc(C)c1S(=O)(=O)NCc1ccc(Cl)cc1`, the inhibition is -15.4% (inactive). For the compound `CCOC(=O)[C@H]1[C@H]2COc3cc(OC)ccc3[C@@H]2N2C(=O)CN(Cc3ccc(Cl)cc3)C(=O)[C@@]12C`, the inhibition was -7.07% (inactive). Then `O=C(CN1C(=O)CC(c2ccccc2)=Nc2ccccc21)NC1CCCCC1`, with -12% (inactive); and `CC(=O)c1sc(N/N=C\c2ccc(C)cc2)nc1C`, with 23.9% (inactive); and `O=C(Nc1ccc(-c2ccc3nncn3n2)cc1)C1CCCCC1`, with -18.8% (inactive).

For `CCOc1ccc(C(=O)Nc2cccc(-c3ccc4nncn4n3)c2)cc1`, the inhibition was 5.7% (inactive).

With `COc1ccccc1NC(=O)C(C)OC(=O)c1ccc(-n2cnnn2)cc1` (stereo unspecified), the inhibition was -16.5% (inactive). As for `N=c1oc2ccccc2cc1C(=O)N/N=C/c1ccccc1`, the figure is 89.2% (active).

As to `Cc1ccc(-n2nc3ccc(NC(=O)/C=C/c4ccco4)cc3n2)cc1C`, the inhibition was 10.8% (inactive). Then `Fc1c(F)c(C(F)(F)F)c(F)c(F)c1N1CCN(c2ccc3nnc(C(F)(F)F)n3n2)CC1`, with 3.56% (inactive). As for `COc1ccc(C2C=C(c3ccc(Br)cc3)Nc3nc(NS(C)(=O)=O)nn32)cc1` (stereo unspecified), the figure is 3.75% (inactive). As for `CCSC1=NCCN1S(=O)(=O)c1ccc(F)cc1`, the figure is -6.19% (inactive).
